Results filed as inconclusive are left out. Entries that show only a call come without a potency. Active and inactive are the calls of the source. The call rests on the fitted dose curve; in most records, active means well fitted cell-killing curve with a large enough effect in the repeat runs; inconclusive means weak or mixed curves, or effect the other way; inactive means flat fitted curve, though single readings scatter.
Test: cAMP Responsive Elements (CRE) small molecule antagonists, cell-based qHTS assay: qHTS cell viability counter screen (AID 2060913); further: nearly all actives have a fitted effect of over 40% in size
Settings: CRE-bla HEK293T viability, CellTiter-Glo luminescence, 5 h; series mostly up to 92.4 µM
In short: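 Cytotoxicity counter screen multiplexed with the CRE-bla antagonist read: HEK293T cells in DMEM with dialyzed FBS and 25 mM HEPES were treated 3 hrs under 0.25 uM final NKH477, then viability measured by CellTiter-Glo luminescence.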
Potency means the concentration at half of the fitted maximal effect.

Row | SMILES | Potency
1 | CC(=O)c1cnccn1 | inactive
2 | CC(=O)Nc1ccc(S(=O)(=O)Cl)cc1 | inactive
3 | CC(=O)Oc1ccc(C2(c3ccc(OC(C)=O)cc3)Oc3ccccc3NC2=O)cc1 | inactive
4 | CCc1ccc(C(=O)C(C)CN2CCCCC2)cc1 (stereo not given) | inactive
5 | COc1cc(N)c(Cl)cc1C(=O)NC1CCN(CCCOc2ccc(F)cc2)CC1OC (stereo not given) | inactive
6 | [Cu+] | inactive
7 | Cc1ccc(S(=O)(=O)C(I)I)cc1 | 61.1 µM (active)
8 | CCc1cc(S(=O)(=O)O)c2cc(C(C)C)cccc1-2 | inactive
9 | OC1CCC(C2CCCCC2)CC1 (stereo not given) | inactive
10 | FC(F)OC(Cl)C(F)(F)F (stereo not given) | inactive
11 | CC(CCc1ccc2c(c1)OCO2)NN (stereo not given) | inactive
12 | O=C1c2cccc(O)c2C(=O)c2c(O)cc(CO)cc21 | inactive
13 | O=C(/C=C/c1ccccc1)OC/C=C/c1ccccc1 | inactive
14 | Oc1ccc(CCNCCCCCCNCCc2ccccc2)cc1O | inactive
15 | COc1ccc(C(=O)/C(Br)=C\C(=O)O)cc1 | inactive
16 | CC=C(Cl)Cl | inactive
17 | CSc1nnc(C(C)(C)C)c(=O)[nH]1 | inactive
18 | COC(=O)c1cc(C(=O)OC)cc(S(=O)(=O)O)c1 | inactive
19 | Nc1cc(C(Cl)=C(Cl)Cl)c(S(N)(=O)=O)cc1S(N)(=O)=O | inactive
20 | CCOC(=O)Cn1c(=O)sc2cccc(Cl)c21 | inactive
21 | C=CCN(CC=C)CC=C | inactive
22 | N=C(N)c1ccc(OCCCCCOc2ccc(C(=N)N)cc2)cc1 | inactive
23 | C=Cc1ccc(C=C)cc1 | inactive
24 | COc1cccc(O)c1 | inactive
25 | COC(=O)C1=C(C)NC(C)=C(C(=O)OC(C)C)C1c1cccc2nonc12 (stereo not given) | inactive

From PubChem BioAssay (Tox21)
